# Compounds with a hit are over-represented: about 1.7% of the library has one in this group of screens.
# Hck-Nef inh – blocks Nef-activated human Hck kinase. Recombinant Hck-YEEI plus Nef, Z-Lyte FRET kinase assay. inhibition, % at 20 µM. actives 0.68% (n = 220,000). AID 463187;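 active means Hck-Nef kinase inhibition above about 50%, limit read from the data; inactive means inhibition below that limit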;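 further: 0% = DMSO with Hck plus Nef and 100% = Hck alone without Nef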
# LYPLA2 counter – counter-screen for PME1 inhibitors: inhibitors of human LYPLA2. O95372. inhibition, % at 5.9 µM. actives 0.38% (n = 320,000). recombinant LYPLA2, FP-Rh probe fluorescence polarization;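 active means inhibition above the screen-wide mean plus 3 SD, limit set per campaign, cut at about 26% in these data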;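 further: 0% = LYPLA2 with DMSO and 100% = wells lacking LYPLA2 enzyme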
# PREPL inh – human PREPL enzyme inhibition | Q4J6C6 | recombinant PREPL, fluorescence polarization activity-based probe | inhibition, % at 5.96 µM | actives 0.68% (n = 320,000);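 further: 0% = enzyme with DMSO and 100% = wells lacking enzyme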
# p97 inhibitor – blocks human p97 ATPase activity; P55072; recombinant p97 ATPase, Kinase-Glo ATP luminescence, 3 h; inhibition, % at 8 µM; actives 0.42% (n = 220,000); AID 1481; in the data active means inhibition above about 15%;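 further: 0% = DMSO vehicle and 100% = wells lacking enzyme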
# Target sequence (P55072 whole entry, looked up): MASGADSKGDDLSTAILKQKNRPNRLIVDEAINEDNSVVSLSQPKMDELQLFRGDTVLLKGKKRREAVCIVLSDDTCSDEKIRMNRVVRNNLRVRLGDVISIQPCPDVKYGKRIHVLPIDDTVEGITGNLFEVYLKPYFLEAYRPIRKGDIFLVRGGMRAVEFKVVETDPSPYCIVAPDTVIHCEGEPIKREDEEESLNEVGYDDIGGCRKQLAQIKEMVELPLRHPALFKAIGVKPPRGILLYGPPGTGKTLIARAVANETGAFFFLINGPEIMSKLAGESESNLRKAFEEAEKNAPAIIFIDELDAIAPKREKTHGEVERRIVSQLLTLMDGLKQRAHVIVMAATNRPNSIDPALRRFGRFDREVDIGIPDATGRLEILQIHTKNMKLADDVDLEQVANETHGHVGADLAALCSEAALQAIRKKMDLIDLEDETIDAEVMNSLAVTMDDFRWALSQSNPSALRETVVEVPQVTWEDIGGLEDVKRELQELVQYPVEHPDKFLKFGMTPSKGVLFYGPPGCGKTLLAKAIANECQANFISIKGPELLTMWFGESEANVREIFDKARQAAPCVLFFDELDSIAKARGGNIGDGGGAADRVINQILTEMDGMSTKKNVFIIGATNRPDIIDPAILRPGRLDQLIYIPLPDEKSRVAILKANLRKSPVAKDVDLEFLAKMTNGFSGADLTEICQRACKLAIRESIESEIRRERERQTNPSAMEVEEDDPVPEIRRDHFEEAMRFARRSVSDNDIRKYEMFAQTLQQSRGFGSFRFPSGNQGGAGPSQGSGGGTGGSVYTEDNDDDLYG
# LYPLA1 counter – LYPLA1 (human) inhibition in PME1 counter-screen; inhibition, % at 5.9 µM; actives 0.16% (n = 320,000); recombinant LYPLA1, FP-Rh probe fluorescence polarization;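 active means inhibition above the mean of all tested compounds plus 3 SD, set per campaign, cut at about 14% in these data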;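 further: inhibitors block serine hydrolase probe labeling of LYPLA1 so polarization falls; 0% = enzyme with DMSO and 100% = wells lacking LYPLA1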
# Rin1-Abl PPI inh – inhibitors of human Rin1-Abl protein interaction. P00519+Q13671. TR-FRET Rin1/Abl binding, biochemical. inhibition, % at 7.35 µM. actives 0.4% (n = 360,000). AID 588664; in the data active means inhibition above about 5%, passing the limit was not always enough
# PREPL inh cf – human PREPL inhibition, confirmation | shares compounds with PREPL inh | recombinant PREPL, fluorescence polarization activity probe | inhibition, % at 5.96 µM | actives 67% (n = 2,000) | AID 2803;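 further: 0% = protein with DMSO and 100% = wells lacking protein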
# The depositor's hits bear a star; x = no result given. Unless noted, no stated cut-off is given here; in the data, active means inhibition above about 43%; inactive means the rest.
SMILES,Hck-Nef inh,LYPLA2 counter,PREPL inh,p97 inhibitor,LYPLA1 counter,Rin1-Abl PPI inh,PREPL inh cf
Cc1ccccc1-c1nc(CN2CCC(C(=O)N3CCN(c4ccccn4)CC3)CC2)c(C)o1,5,0,49*,-3,6,-2,43
CC(C)[C@H](CN1CCC[C@H]1CN1C(N)=NC[C@H]1C(C)C)N1C[C@@H](Cc2ccccc2)N(CCCC2CCCC2)C1=N,x,x,61*,x,x,0,59*
CCN(CC(=O)Nc1ccccc1C(F)(F)F)C(=O)CCOc1ccc(C)cc1,x,5,5,x,1,2,x
Cc1cc(=O)n2[nH]c(C)c(-c3ccccc3)c2n1,-2,-5,16,-5,1,2,x
N#CCC(=O)Nc1ncn(Cc2ccccc2Cl)n1,4,1,54*,4,3,0,3
O=C(c1ccccc1)c1coc2ccc(O)c(CN3CCOCC3)c12,0,-2,43*,3,0,-2,44*
CC1(C)CC(=O)C2=C(C1)c1c(ccc3ccccc13)NC2c1ccc(C(=O)O)cc1 (stereo not given),x,6,0,x,4,0,x
C#CCOCCOCCOCCNc1nc(N2CCN(C(=O)C(Cc3ccc(O)cc3)n3cc(C(N)C(C)CC)nn3)CC2)nc(N2CCN(C(=O)C(Cc3ccc(O)cc3)n3cc(C(N)C(C)CC)nn3)CC2)n1 (stereo not given),0,2,21,6,-1,8,x
Cc1cc(=O)oc2cc(OCC3CC(c4ccc(Br)cc4)=NO3)ccc12 (stereo not given),2,23,-19,-1,-2,-1,x
O=C(C[C@@H]1C/C=C\C[C@H](Cc2ccc(F)cc2)C(=O)OC[C@H]2CCCN2C1=O)N[C@H](CO)Cc1ccccc1,x,x,46*,x,x,-2,43
O=C(OCCOc1ccc(Cl)cc1)c1cc(S(=O)(=O)N2CCCCC2)ccc1N1CCOCC1,x,x,x,x,x,-1,x
CC(OC(=O)c1cccc(-n2cnnn2)c1)C(=O)c1ccccc1 (stereo not given),x,9,-2,x,2,-1,x
Cc1ccc(S(=O)(=O)N2CCCCC2C(=O)Nc2ccc(N(C)C)cc2)cc1 (stereo not given),x,x,0,x,x,0,x
C#CCn1cc(/C=N/Nc2nc3ccccc3[nH]2)c2ccccc21,3,6,55*,11,4,-1,63*
CCOc1ccc(Nc2nc(NCC3CCCO3)c3ccccc3n2)cc1 (stereo not given),-10,4,59*,10,-1,3,56*
CCc1noc(C)c1C(=O)NNC(=O)COc1ccc(C)c(C)c1,x,0,7,x,2,-1,x
O=C(Cn1nnc(-c2ccc(F)cc2)n1)Nc1cccc(S(=O)(=O)N2CCCC2)c1,x,-28,14,x,-12,0,x
O=C(O)c1cccc2c1-c1ccc(Cl)cc1C2,x,x,x,x,x,-4,x
COC(=O)c1ccccc1NC(=S)N1CCN(c2ccccc2)CC1,x,5,-3,x,0,3,x
CCC[C@@H](CN1CCC[C@H]1CN1C(N)=NC[C@H]1CC(C)C)N1C[C@@H]([C@H](C)CC)N(CCc2ccc(Cl)c(Cl)c2)C1=N,x,x,52*,x,x,3,40
COc1ccc(N2CCN(c3ncnc4c3[nH]c3ccccc34)CC2)cc1,1,10,52*,0,5,2,46*
COc1ccc(C=NNc2ccc(S(=O)(=O)Nc3ccccc3C(=O)O)cc2[N+](=O)[O-])c(OC)c1,x,x,51*,x,x,-3,49*
O=C(NCC(=O)N1CCN(Cc2c(F)cccc2Cl)CC1)c1cccc(Cl)c1,x,x,x,x,x,-2,x
COc1ccc(Sc2ccc(/C=C3\C(=O)NN(c4ccccc4)C3=O)o2)cc1,-2,-7,5,1,-2,-2,x
Cc1ccc(C(=O)Oc2ccc3ccc(=O)oc3c2)cc1,x,10,20,x,-4,-2,x
SMILES,Hck-Nef inh,LYPLA2 counter,PREPL inh,p97 inhibitor,LYPLA1 counter,Rin1-Abl PPI inh,PREPL inh cf
O=C(C1=C[C@@H](c2ccc(C(F)(F)F)cc2)C[C@@H](OCCCCO)O1)N1CCN(Cc2ccccc2)CC1,10,3,66*,-1,0,1,56*
Cc1cc(N/N=C/c2ccc(O)cc2)c2cccc(C)c2n1,x,-2,59*,x,-4,-7,56*
CCCCCCCC[n+]1cccc(C(=O)N(CC)CC)c1,-1,1,1,-2,0,4,x
CC1=Nc2ccccc2/C1=C\c1sc(Nc2ccc(C)cc2)nc1O,3,-2,52*,2,-3,-1,46*
Nc1c(N(CCC2=CCCCC2)C(=O)c2ccccc2F)c(=O)[nH]c(=O)n1Cc1ccccc1,x,-8,69*,x,1,-2,15
Fc1ccc2[nH]c3c(N4CCN(c5ccccc5)CC4)ncnc3c2c1,-1,1,62*,9,0,0,48*
COc1cc(C(=O)NCCCC2CCCC2)ccc1OC1CCN(C(C)=O)CC1,x,x,x,x,x,-1,x
O=C(CSc1ccccc1)N1CCN(c2ccccn2)CC1,1,-2,-18,1,-2,3,x
C#CCOCCOCCOCCNc1nc(N2CCN(C(=O)[C@H](Cc3ccc(O)cc3)n3cc([C@@H](N)C(C)CC)nn3)CC2)nc(N2CCN(C(=O)[C@H](Cc3cc4ccccc4[nH]3)n3cc([C@@H](N)Cc4ccc(O)cc4)nn3)CC2)n1 (stereo not given in full),-4,6,53*,x,-3,x,48*
Nc1c(N(CCC2=CCCCC2)C(=O)Cc2ccccc2F)c(=O)[nH]c(=O)n1Cc1ccccc1,x,3,7,x,2,0,x
COc1ccc(C2CC(c3ccccc3C)n3nc(N)nc3N2)cc1 (stereo not given),1,0,51*,-3,-2,0,48*
O=C(COc1coc(CN2CCc3ccccc32)cc1=O)N1CCCCC1,x,5,45*,x,1,2,35
C#CCOCCOCCOCCNc1nc(N2CCN(C(=O)[C@H](CCCCN)n3cc([C@@H](N)CO)nn3)CC2)nc(N2CCN(C(=O)[C@H](Cc3cc4ccccc4[nH]3)n3cc([C@@H](N)Cc4ccc(O)cc4)nn3)CC2)n1,8,2,55*,7,-4,x,50*
O=C(Nc1cccc(Cl)c1)c1nc[nH]c1C(=O)N1CCN(c2ccccc2)CC1,x,6,36,x,1,2,x
CCn1c(O)c(/C=N/N=C/c2ccccc2)c2ccc(C3=NNC(=O)CC3)cc21,0,19,72*,2,1,-5,65*
Oc1nc(Nc2cccc(Cl)c2)sc1/C=C1\C=Nc2ccccc21,4,-11,56*,8,-3,-3,64*
O=C(C[C@H]1C/C=C\C[C@@H](Cc2ccc(F)cc2)C(=O)OC[C@H]2CCCN2C1=O)NCCO,x,x,47*,x,x,-2,48*
Cc1cc(C)c(SSc2nnnn2-c2ccccc2)c(C)c1,x,x,x,x,x,-2,x
